From PubChem BioAssay (NCI) come the findings set out here.

This assay is described as follows: NCI Yeast Anticancer Drug Screen. Data for the rad14 strain (AID 159).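 Note: 0% = growth of vehicle-treated control cultures.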 To be noted: S. cerevisiae rad14 strain growth inhibition, active compounds read high. As for the experimental part:
Growth inhibition of yeast strains with defined genetic alterations is measured as a screen for potential anti-cancer activity. Selected strains with alterations in DNA damage repair or cell cycle control were exposed to compounds and growth inhibition was measured relative to vehicle treated controls. The strain used in this assay is rad14

The panel holds about 79,000 compounds, 15% with a hit somewhere; the sample as a whole holds those more often. The source made the active and inactive calls. Cut-off read from the data, not from the text of the source: active = growth inhibition above about 70%; inactive = the rest.

Regarding `CN(CC(=O)O)c1ccc(/C=C/c2ccnc3ccccc23)cc1`, the growth inhibition was -3% (inactive) (at 1.2 µM); -5% (inactive) (at 3.7 µM); -2% (inactive) (at 11.0 µM); 6% (inactive) (at 33.0 µM); 32% (inactive) (at 100.0 µM).

For `CCCc1[nH]nc(C(N)=O)c1N=NN(C)C`, the growth inhibition reads like this: (at 1.2 µM) 0% (inactive); (at 3.7 µM) -1% (inactive); (at 11.0 µM) 5% (inactive); (at 33.0 µM) 11% (inactive); (at 100.0 µM) 30% (inactive).

Turning to `O=C1C(Cl)=C(Cl)C(Cl)(Cl)C(Cl)C1(Cl)Cl` (stereo not given), the growth inhibition reads like this: (at 1.2 µM) 17% (inactive); (at 3.7 µM) 25% (inactive); (at 11.0 µM) 44% (inactive); (at 33.0 µM) 99% (active); (at 100.0 µM) 99% (active).

In the case of `O=Cc1coc2ccccc2c1=O`, the growth inhibition (at 1.2 µM) is -16% (inactive); the growth inhibition (at 3.7 µM) was -7% (inactive); the growth inhibition (at 11.0 µM) is 8% (inactive); the growth inhibition (at 33.0 µM) was 16% (inactive); the growth inhibition (at 100.0 µM) was 95% (active).

Take `CC1=CC2C(C(C)C)CC1C1C(=O)OC(=O)C21` (stereo not given): the growth inhibition is -2% (inactive) (at 1.2 µM); 4% (inactive) (at 3.7 µM); 13% (inactive) (at 11.0 µM); 24% (inactive) (at 33.0 µM); 78% (active) (at 100.0 µM).

`[Pt].c1ccc(P(CCP(c2ccccc2)c2ccccc2)CCP(c2ccccc2)c2ccccc2)cc1`: the growth inhibition was 4% (inactive) (at 1.2 µM); -2% (inactive) (at 3.7 µM); 22% (inactive) (at 11.0 µM); 81% (active) (at 33.0 µM); 91% (active) (at 100.0 µM).

For `O=C1c2ccccc2C(=O)c2cc(S(=O)(=O)Nc3ccccc3)ccc21`, the growth inhibition (at 1.2 µM) is -1% (inactive); the growth inhibition (at 3.7 µM) was 1% (inactive); the growth inhibition (at 11.0 µM) was 7% (inactive); the growth inhibition (at 33.0 µM) is 12% (inactive); the growth inhibition (at 100.0 µM) is 11% (inactive).

In the case of `Cc1cc(OCc2ccccc2)ccc1[N+](=O)[O-]`, the growth inhibition reads like this: (at 1.2 µM) -15% (inactive); (at 3.7 µM) 1% (inactive); (at 11.0 µM) 11% (inactive); (at 33.0 µM) 39% (inactive); (at 100.0 µM) 63% (inactive).
